Screens: PubChem, National Center for Advancing Translational Sciences (NCATS)
Only some compounds are listed: those with a hit (about 12% of all), similar ones and a draw of the others.
JMJD2A Tudor inh: inhibitors of human JMJD2A Tudor domain. O75164. AlphaScreen JMJD2A-Tudor / H3K4me3 peptide binding. Potency, µM (titrated, usually from 114 µM), without a hit: top-dose activity change, negative = inhibition, most hits filed as inhibitors. 390,000 compounds, 4.4% hits. AID 504339; also: % is scaled to controls: 0 for no effect and ±100 for the full control effect; nearly all actives have a fitted effect of over 50% in size
G9a block: G9a (human) methyltransferase inhibition | Potency, µM (doses to about 102 µM), for inactives: at the top dose activity, negative = inhibition, hits mostly inhibitors | AID 504332 | Q96KQ7 | 350,000 compounds, 8.8% hits | G9a H3K9 monomethylation, AlphaScreen, 2 h; also: % is scaled to controls: 0 for no effect and ±100 for the full control effect; nearly all actives have a fitted effect of over 75% in size
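Step 1: enzyme (final 20 nM) with compound, 15 min RT. Step 2: substrate peptide 500 nM and SAM 20 uM, 2 h RT. Step 3: anti-H3K9me1 antibody and AlphaScreen beads, 10 min, then plate read.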
L3MBTL1 inh: blocks human L3MBTL1; AlphaScreen L3MBTL1–H3K9me1 peptide binding; Potency, µM (highest dose often 57.1 µM), without a hit: top-dose activity, negative = inhibition, hits mostly inhibitors; 230,000 compounds, 0.66% hits; AID 485360; also: % is scaled to controls: 0 for no effect and ±100 for the full control effect; nearly all actives have a fitted effect of over 60% in size
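AlphaScreen assay: L3MBTL1 (50 nM final) was preincubated 30 min at room temperature with biotinylated H3(1-15)K9me1 peptide (75 nM final), then 30 min with library compounds; streptavidin donor and nickel chelate acceptor beads (10 ug/mL final) added, 30 min dark.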
Sfp inh: inhibitors of Bacillus subtilis Sfp phosphopantetheinyl transferase | Q9F4F7 | Biochemical Sfp PPTase activity, qHTS | Potency, µM, without a hit: largest response in the series, negative = inhibition, most hits filed as inhibitors | 310,000 compounds, 3.5% hits | AID 1490;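 also: the enzyme is Sfp with the accession as filed and its product quenches rhodamine fluorescence; 0% = enzyme reaction without inhibitor and -100% = no enzyme wells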
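Step 1, compound plus 15 nM Sfp-PPTase, 15 min, room temperature. Step 2, add rhodamine-CoA (5 uM) and BHQ-2-YbbR (12.5 uM). Step 3, read 525/598 nm fluorescence at 0 and 30 min.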
BAZ2B inh: BAZ2B (human) inhibition | AlphaScreen BAZ2B-H3K14Ac peptide displacement | Potency, µM (highest dose often 114 µM), for inactives: top-dose activity change, negative = inhibition, most hits filed as inhibitors | 360,000 compounds, 4.4% hits; also: % is scaled to controls: 0 for no effect and ±100 for the full control effect; nearly all actives have a fitted effect of over 60% in size
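Inhibition is scored as reduced AlphaScreen emission. The BAZ2B/b-H3(5-23)K14Ac complex (50 nM each) in PBS pH 7.4, 0.01% Tween-20 meets compound (up to 110 uM) for 30 min at RT before bead addition.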
HP1b binding inh: inhibitors of HP1-beta chromodomain binding to methylated histone tails. Potency, µM (highest dose often 114 µM), inactives show at the highest dose activity change, negative = inhibition, actives largely listed as inhibitors. P83916. AID 540317. 390,000 compounds, 0.56% hits. AlphaScreen HP1-beta / biotin-H3K9me3 peptide binding; also: nearly all actives have a fitted effect of over 70% in size
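Compound inhibition of the preformed complex between 50 nM HP1-beta and 50 nM biotinylated H3K9me3 peptide was read by AlphaScreen. Buffer was PBS pH 7.4 with 0.01% Tween-20. Incubations ran 30 min at room temperature, with 10 ug/mL donor/acceptor beads.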
The depositor's hits bear a star; ! = a repeat was not active; [ ] = dose if it differs, or a comment. Calls follow the shape of the dose curve; as a rule, active = well fitted curve in the direction sought with a large enough effect; inconclusive = small, poorly fitted or top-dose-only effect, or another doubt; inactive = no such curve, though single readings can be large; an effect the other way counts as inactive or inconclusive. Potency is read from the fitted curve at half-maximal effect.

Results for Cc1ccc(C(=O)Nc2ccc(C(=O)N/N=C/c3ccccn3)cc2)cc1 ?
JMJD2A Tudor inh: -14.5%; G9a block: -45.9%; Sfp inh: 4.9%; BAZ2B inh: 20.1%; HP1b binding inh: 58.6%

How did Cn1c(-c2ccncc2)nc2ccccc21 do in these assays?
JMJD2A Tudor inh: -13.6%; G9a block: 0.8%[0.501 µM]; L3MBTL1 inh: -2.4%[2.29 µM]; Sfp inh: 24.1%; BAZ2B inh: 9.5%; HP1b binding inh: 18.5%

How did C=C(C)C1CC=C(C)CC1 (configuration not stated) do in these assays?
G9a block: 26.9%[59 µM]; Sfp inh: 6.1%

What do the screens show for `CCn1c(-c2cc(C3CC3)nc3ccccc23)n[nH]c1=S`?
JMJD2A Tudor inh: 50.1µM*; G9a block: 2.24µM*; L3MBTL1 inh: 7.4%; Sfp inh: -7.7%; BAZ2B inh: -31.6%; HP1b binding inh: 21.2%

Results for Oc1c(I)cc(I)c2cccnc12 ?
JMJD2A Tudor inh: 56.2µM*; G9a block: 50.1µM*; L3MBTL1 inh: -6.6%; Sfp inh: 50.1µM*!; BAZ2B inh: 8.6%; HP1b binding inh: -19.7%

What do the screens show for `CC(=O)c1ccc(OCC(O)CN2CCN(c3ccccn3)CC2)cc1` (configuration not stated)?
JMJD2A Tudor inh: inconclusive; G9a block: 56.2µM*; L3MBTL1 inh: 2.6%; Sfp inh: 4.9%; BAZ2B inh: -36.5%; HP1b binding inh: 88.6%

Results for COc1ccc(S(=O)(=O)Cc2ccc(C(=O)NCc3ccccn3)o2)cc1 ?
JMJD2A Tudor inh: -0.7%; G9a block: inconclusive; Sfp inh: 11.2%; BAZ2B inh: -0.4%; HP1b binding inh: 47.8%

What do the screens show for `Cc1cc(-c2ccc(S(=O)(=O)Nc3ccccc3C)cc2)on1`?
JMJD2A Tudor inh: -4.1%; G9a block: -8.7%[59 µM]; BAZ2B inh: -1.1%; HP1b binding inh: 38.0%

Results for c1ccc(Nc2ncnc3c2oc2ccccc23)cc1 ?
JMJD2A Tudor inh: 9.1%; G9a block: -32.8%[59 µM]; Sfp inh: 79.4µM*; BAZ2B inh: -52.0%; HP1b binding inh: 53.4%

What do the screens show for `CC(=O)c1c(C)oc2c1C(=O)c1ccccc1C2=O`?
JMJD2A Tudor inh: -20.8%; G9a block: -12.8%; L3MBTL1 inh: -8.9%; Sfp inh: 4.0%; BAZ2B inh: -0.3%; HP1b binding inh: -2.8%

How did Cc1ccc(Nc2nc(-c3sc(NC(=O)c4cccc(Cl)c4)nc3C)cs2)cc1 do in these assays?
G9a block: 25.1µM*; L3MBTL1 inh: -9.5%; Sfp inh: -2.5%; BAZ2B inh: inconclusive

What do the screens show for `N#CC1=C(N)SC(N)=C(C#N)C1c1ccc(C(F)(F)F)cc1`?
G9a block: 2.51µM*; L3MBTL1 inh: 0.0%; Sfp inh: -79.6%; BAZ2B inh: -31.5%

Results for Nc1ccc(CCn2ccnc2)cc1 ?
JMJD2A Tudor inh: 79.4µM*; G9a block: -11.6%; Sfp inh: 24.2%; BAZ2B inh: 44.7µM*; HP1b binding inh: 36.7%

How did COc1ccccc1C1C2=C(CC(C)(C)CC2=O)Nc2nnnn21 (configuration not stated) do in these assays?
JMJD2A Tudor inh: -14.2%; G9a block: 28.2µM*; L3MBTL1 inh: 14.0%; Sfp inh: 6.1%; BAZ2B inh: -27.6%; HP1b binding inh: 8.8%

What do the screens show for `Cc1cc(C)n2ncnc2n1`?
JMJD2A Tudor inh: -3.2%; G9a block: 50.1µM*; Sfp inh: -0.4%; BAZ2B inh: inconclusive; HP1b binding inh: 27.3%

What do the screens show for `CCOC(=O)c1[nH]cnc1C(=O)Nc1ccccn1`?
JMJD2A Tudor inh: -88.0%; G9a block: inconclusive; L3MBTL1 inh: -7.6%; Sfp inh: -20.9%; BAZ2B inh: 79.4µM*; HP1b binding inh: 28.5%
